Here are results for 40 sequences from the supplement of paper PMC6555819.

The assay concerns VDR:RXRa (NR concentration 270 nM, RXRa partner concentration 90 nM). Description: PBM binding z-score (relative to random genomic background probes); higher = stronger binding; sequences stand for … in GC…GCGATTGACAGCGTAGAATGAAGG
The method, then:
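Protein-binding microarray (Agilent 4x180K custom design, double-stranded 60-nt probes: 5' GC cap, 34-nt variable region, 24-nt constant primer region; full probe sequence given). Purified or IVT nuclear receptor:RXRα heterodimers (3:1 NR:RXRα, mostly 270:90 nM) or homodimers were incubated for 1 h in PBS with 2% milk and no ligand, then detected with Alexa488 antibodies. Fluorescence from o1-orientation probes (~5 replicates averaged) was converted to z-scores against 500 random hg19 background probes. Variable regions are seed direct-repeat (DR0–DR5) sites, all their single-nucleotide variants and half-site ablations.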
With GGAACGAGGGGAAGTTGATAGCAGAGTTTGATGG, the PBM binding z-score was -0.234. In the case of CCGACTGGGCCAAAAAGGTCATTGATGCCGATAA it was 4.64; in that of GGAACGAGGGCATTCGAGTTGATCGCATGGCGAT, 3.61. AATACAGGGTCACTAGGCCAGATTAGGTACGAAT registered a PBM binding z-score of 4.21. CCTAATGGGCCATTCAGAGGTCATTGATCATATG had a PBM binding z-score of 4.1.

GCCCGGAGGACAAGGTCAGAGCTTTGTCCGTAGA had a PBM binding z-score of 1.11. In the case of ACTATTAATTGAGACGAGGGCAACCGATAGGTTG it was 0.764; in that of CCTTACGGGTCAAGGTTATAGCACGGGTGGTACG, 3.41; in that of CCAGACAGGTGGGAAGGTAACTCAGCCTCGATTA, -0.285. To CCCTACGGGTCAAGGTTATAGCACGGGTGGTACG belongs 3.26; to AGTCTAAGTTCAGGACGAGGTAACGTAAAGCACG, 2.58; to CCGACTGGTGCAGAAAGGTTACCATACCATCCGG, 0.685. GCTATTACTTGAAAGGGCAACCGAATGATTCTCG had a PBM binding z-score of 0.432.

ATCGAAAGTTCGAAGGTGAGTATACCCACCCGAA gave a PBM binding z-score of 1.29.

On to GTAACAAGGTGAATAGGTCGTTGATGAGTAGGCG, for which the PBM binding z-score came to 1.22. In the case of TCTAGTTGGTCGAAGGTCACACACTCGAAATGCG it was 3.37; in that of ATTCGGAGGACAAAGGTCAGAGCTACGCCAGTGA, 3.4; in that of GGAACGAGGGCAAAGTTGAAAGCATCTGTCGACG, 1.76.

Consider CCTTACGGGTCACGAGGTTATACCACGACGAGCG, for which the PBM binding z-score was found to be 5.37. GCTTACGGGTCAAAGGTTGTAGCATGAATAGAAT showed a PBM binding z-score of 4.66. Sequence CCTGGTTGGTCAAGGTCACACACGCTATAGGTAC registered a PBM binding z-score of 4.37. As for AGTCAAAGTTCGTCTAGGTAACGTAAGATATGCT, the PBM binding z-score was 2.59. Turning to TCAGCTAGGTCAGTTGGTCAGCTAACGAGCTGCC, the PBM binding z-score is 0.211.

Turning to CGAACTAGATCATTGACAGGACAGTGAATAGTAA, the PBM binding z-score amounted to 0.158. To TCCTGTAGATCAACAGGAGGTTAAGAAAGATCGA belongs 0.266.

For the sequence TCTAGTTGGTCAGAGGTCACACACTCGAAATGCG, the PBM binding z-score was found to be 4.95.

The sequence CGTCCACGGTCAAGGTCAGTGAAAGAGACTCGAA returned a PBM binding z-score of 1.43. TCTTGTAGATCAATAGAGGTTAAGAAGGTGCGCT returned a PBM binding z-score of 1.91.

The sequence GTACCAAGGTGAATAGGTCGTTAATGAGTAGGCG returned a PBM binding z-score of 0.93.

CCTAGTTGGTCAGGAGGTCACACCCCGGATATGA came in with a PBM binding z-score of 3.82. CCGACTGGGGGAAGGTTACCATAACGCACAGCCA displayed a PBM binding z-score of 0.558. GCGACTGGGGCATCAGCAGGCTACCATAACTTAA had a PBM binding z-score of -0.769. The sequence TAGCCTAGGTCAAGGGCCAGTATACCACGCGAAC registered a PBM binding z-score of 1.6. To ATATGTAGGTTACATCCGGTTCATTCAGGCTATG belongs 4.76.

Sequence TCTAGCAGGTCAGAGGGTCACTCAAGAGGTACGG gave a PBM binding z-score of 4. In the case of GCAGACAGGTGAAACGCAGGTAACACAGGGTGGC it was -0.439; in that of CCGACTGGGGCAGAAAGGTTAACATACCATCCGG, 1.12; in that of TAGCCTAGGTCATGGGCCAGTACACCACGCGAAC, 2.38. On to ACCATTAGTTGAGACGAGGGCAACCGATAGGTTG, for which the PBM binding z-score is 0.755. CCGAGTAGGTTATGAGGCATTCAGGCAACGGTGA: the PBM binding z-score is -0.286.
